Measurements from PubChem BioAssay (NCATS).
A number with no mark means an inactive call. Records with an inconclusive call do not appear. Calls of active or inactive are those of the source. Unless noted, the call rests on the fitted dose curve.

Assays:
[1] = molecular target: Lysosomal acid glucosylceramidase (Homo sapiens) (UniProt P04062); experiment: Glucocerebrosidase-p2 (AID 348; in the data active means potency below about 10 µM; further: potency means the concentration at half of the fitted maximal effect); details: purified GBA, blue fluorogenic substrate, 40 min
Method in brief: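 Compounds titrated from 0.6 nM upwards against 0.2 nM enzyme in pH 5.9 citric acid/KH2PO4, taurocholate, tween-20; blue fluorogenic substrate 80 uM, 40 min room temperature, stopped and read Ex 365/Em 440 for AC50.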

[2] = molecular target: Cytochrome P450 1A2 (Homo sapiens) (UniProt P05177); experiment: p450-cyp1a2 (AID 410); details: recombinant CYP1A2, luciferin-ME demethylation, luminescence; series mostly up to 11.4 µM; further: potency means the concentration at half of the fitted maximal effect;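 on activity change, negative = inhibition: -100% = full effect of reference inhibitor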
Method in brief: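 20nM CYP1A2 with 100uM Luciferin-ME (at Km) in 100mM KPO4; compound preincubated 10 min, NADPH regeneration added, 60 min at room temperature. Luciferin quantified by luminescence after detection reagent; normalized to 57 uM furafylline.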

[3] = molecular target: Glucocorticoid receptor (Homo sapiens) (UniProt P04150); experiment: GR-GFP Redistribution (AID 450;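 active means compounds whose dose series gives a full or clear partial fitted curve of increased nuclear translocation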; further: potency means the concentration at half of the fitted maximal effect); details: U2OS GR-GFP nuclear translocation, laser cytometry, 2 h
[4] = molecular target: Glucocorticoid receptor (Homo sapiens) (UniProt P04150); experiment: GR-EFC Redistribution (AID 451); details: CHO-K1 GR-EFC translocation, beta-gal luminescence, 2 h; further: potency means the concentration at half of the fitted maximal effect
Method in brief: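 CHO-K1 cells expressing nuclear EA and GR-ED fragments of b-gal; compounds titrated up to 46 uM final, 2 h at 37 C. GR nuclear translocation read as complemented b-gal luminescence after 1 h RT detection.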

[5] = molecular target: Mitogen-activated protein kinase 10 (Mus musculus) (UniProt Q61831); experiment: JNK3 AlphaScreen Assay (AID 530; active means well fitted curve in either direction with a large enough effect, not every such curve was filed as active;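 further: kinase came from lysate of stimulated human HepG2 cells; signal reports phosphorylation of biotinylated GST-cJun 1-79 at Ser73 with 10 µM ATP; on the % scale 0 is the no-effect control and ±100 the full control effect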); details: JNK3 lysate, c-Jun phosphorylation; series mostly up to 11.4 µM
Method in brief: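 Pre-activated (IL-1β/TNFα) JNK3 in HepG2 lysates phosphorylates biotin-GST-cJun(1-79), 10 uM ATP; anti-phospho-cJun(Ser73) AlphaScreen read at room temperature, pH 7.6 Tris buffer. Compounds pre-incubated 15 min as titrations.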

[6] = molecular target: 3',5'-cyclic-AMP phosphodiesterase 4B (Homo sapiens) (UniProt Q07343); experiment: qHTS Assay for Inhibitors of PDE-IV (AID 607; active means well fitted activation curve with a large enough effect in the main read-out, with a control signal flat, not every such curve was filed as active; further: % of control where 0% means no effect); details: HEK293 ACTOne CNG channel cells, membrane potential fluorescence; series mostly up to 22.9 µM
Method in brief: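 HEK293 ACTOne cells with CNG channel (1000/well), endogenous PDE4; membrane potential dye, compounds up to 22.9 uM final. Fluorescence Ex 535/Em 590; RO 20-1724 (100 uM final) as reference.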

[7] = Stat Signaling Pathway (AID 446; active means well fitted curve in either direction with a large enough effect, not every such curve was filed as active;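 further: ME-180 cervical cancer cells given 40 pM IL-6 alongside compound; SIE-controlled beta-lactamase reporter measured as 460/530 nm FRET emission ratio; on the % scale 0 is the no-effect control and ±100 the full control effect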); details: ME-180 SIE beta-lactamase reporter, IL-6 stimulated, 5 h; at 7.69 µM (top of the series) unless noted
Method in brief: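 ME-180 cells carrying a SIE-driven beta-lactamase reporter are stimulated with 40 pM IL-6 for 5 h at 37C in the presence of compound. The 460/530 nm FRET substrate ratio is read after 2.5 h at RT. Data are normalised to 300 pM IL-6 and to 125 nM JAK inhibitor controls.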

[8] = molecular target: Cytochrome P450 2C9 (Homo sapiens) (UniProt P11712); experiment: qHTS Assay for Inhibitors and Substrates of Cytochrome P450 2C9 (AID 883; active means well fitted inhibition curve with a large enough effect; further: potency means the concentration at half of the fitted maximal effect; nearly all actives have a fitted effect of over 60% in size); details: recombinant CYP2C9, luciferin-H luminescence, 60 min; series mostly up to 11.4 µM
Method in brief: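 10nM CYP2C9 + 100uM Luciferin-H (=KM), 25mM KPO4; cpd 10 min 37C; NADPH regen, 60 min 37C; stop/detect with P450 Glo-Buffer 20 min; luminescence. Norm. to 57uM sulphaphenazole as full inhibition.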

[9] = molecular target: Cytochrome P450 2C19 (Homo sapiens) (UniProt P33261); experiment: qHTS Assay for Inhibitors and Substrates of Cytochrome P450 2C19 (AID 899; active means well fitted inhibition curve with a large enough effect; further: potency means the concentration at half of the fitted maximal effect; nearly all actives have a fitted effect of over 60% in size); details: recombinant CYP2C19, luciferin-H EGE luminescence; series mostly up to 11.4 µM
Method in brief: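 Luminescent read-out of luciferin formed from Luciferin-H EGE (10uM, equal to KM). Enzyme 5nM in 50mM KPO4; compound added, 10 min at 37C, then NADPH regenerating system for 60 min at 37C. Full inhibition defined by 57uM ketoconazole.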

[10] = NFAT Signaling Pathway (AID 444; active means well fitted curve in either direction with a large enough effect, not every such curve was filed as active;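 further: carbachol stimulus at about its EC50 of 1 µM final; on the % scale 0 is the no-effect control and ±100 the full control effect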); details: Jurkat NFAT-bla M1, carbachol, beta-lactamase ratio, 5 h; at 7.69 µM (top of the series) unless noted
Method in brief: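 Jurkat cells with NFAT-driven β-lactamase reporter and co-expressed M1 receptor, stimulated with carbachol (final 1 uM, ~EC50), compound titration, 5 h at 37 °C. CCF4 loaded 1 h at RT; 460/530 nm ratio gave %activity and AC50.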

Sequence of Cytochrome P450 1A2 (Homo sapiens) (P05177 whole entry, looked up): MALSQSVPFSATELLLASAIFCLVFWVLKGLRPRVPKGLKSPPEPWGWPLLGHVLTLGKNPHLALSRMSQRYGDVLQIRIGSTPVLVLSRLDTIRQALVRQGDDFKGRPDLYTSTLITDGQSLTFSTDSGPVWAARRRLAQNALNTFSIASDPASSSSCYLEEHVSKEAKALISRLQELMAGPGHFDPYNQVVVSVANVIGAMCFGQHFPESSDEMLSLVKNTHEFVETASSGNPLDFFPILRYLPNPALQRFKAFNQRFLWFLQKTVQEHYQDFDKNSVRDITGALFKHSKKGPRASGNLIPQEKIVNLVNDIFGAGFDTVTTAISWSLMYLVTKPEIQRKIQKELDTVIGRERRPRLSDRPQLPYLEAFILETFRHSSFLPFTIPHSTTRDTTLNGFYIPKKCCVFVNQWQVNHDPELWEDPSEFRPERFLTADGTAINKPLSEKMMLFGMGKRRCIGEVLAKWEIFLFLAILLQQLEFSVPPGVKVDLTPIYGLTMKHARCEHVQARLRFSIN
Sequence of Glucocorticoid receptor (Homo sapiens) (P04150 whole entry, looked up, the tested form may be a part): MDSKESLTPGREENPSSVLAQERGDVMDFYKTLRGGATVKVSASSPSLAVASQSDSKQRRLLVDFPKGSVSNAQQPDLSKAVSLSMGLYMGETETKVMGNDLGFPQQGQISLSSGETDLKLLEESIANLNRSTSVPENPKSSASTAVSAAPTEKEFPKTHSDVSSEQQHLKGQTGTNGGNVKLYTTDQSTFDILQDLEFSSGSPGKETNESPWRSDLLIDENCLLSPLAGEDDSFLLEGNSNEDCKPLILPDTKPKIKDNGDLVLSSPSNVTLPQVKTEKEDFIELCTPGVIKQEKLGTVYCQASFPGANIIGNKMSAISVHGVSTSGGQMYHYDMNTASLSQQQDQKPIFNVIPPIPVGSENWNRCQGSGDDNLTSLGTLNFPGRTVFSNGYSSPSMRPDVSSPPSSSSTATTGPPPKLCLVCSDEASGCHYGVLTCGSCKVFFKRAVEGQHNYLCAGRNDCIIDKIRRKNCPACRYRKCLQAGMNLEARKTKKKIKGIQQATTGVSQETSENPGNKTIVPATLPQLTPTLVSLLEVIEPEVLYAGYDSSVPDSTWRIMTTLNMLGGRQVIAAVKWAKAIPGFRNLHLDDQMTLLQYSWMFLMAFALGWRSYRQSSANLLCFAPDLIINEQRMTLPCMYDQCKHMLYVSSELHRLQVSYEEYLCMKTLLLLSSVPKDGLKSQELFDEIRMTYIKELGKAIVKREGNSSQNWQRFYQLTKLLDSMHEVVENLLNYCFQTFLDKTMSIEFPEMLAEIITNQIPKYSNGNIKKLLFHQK
Sequence of 3',5'-cyclic-AMP phosphodiesterase 4B (Homo sapiens) (Q07343 whole entry, looked up): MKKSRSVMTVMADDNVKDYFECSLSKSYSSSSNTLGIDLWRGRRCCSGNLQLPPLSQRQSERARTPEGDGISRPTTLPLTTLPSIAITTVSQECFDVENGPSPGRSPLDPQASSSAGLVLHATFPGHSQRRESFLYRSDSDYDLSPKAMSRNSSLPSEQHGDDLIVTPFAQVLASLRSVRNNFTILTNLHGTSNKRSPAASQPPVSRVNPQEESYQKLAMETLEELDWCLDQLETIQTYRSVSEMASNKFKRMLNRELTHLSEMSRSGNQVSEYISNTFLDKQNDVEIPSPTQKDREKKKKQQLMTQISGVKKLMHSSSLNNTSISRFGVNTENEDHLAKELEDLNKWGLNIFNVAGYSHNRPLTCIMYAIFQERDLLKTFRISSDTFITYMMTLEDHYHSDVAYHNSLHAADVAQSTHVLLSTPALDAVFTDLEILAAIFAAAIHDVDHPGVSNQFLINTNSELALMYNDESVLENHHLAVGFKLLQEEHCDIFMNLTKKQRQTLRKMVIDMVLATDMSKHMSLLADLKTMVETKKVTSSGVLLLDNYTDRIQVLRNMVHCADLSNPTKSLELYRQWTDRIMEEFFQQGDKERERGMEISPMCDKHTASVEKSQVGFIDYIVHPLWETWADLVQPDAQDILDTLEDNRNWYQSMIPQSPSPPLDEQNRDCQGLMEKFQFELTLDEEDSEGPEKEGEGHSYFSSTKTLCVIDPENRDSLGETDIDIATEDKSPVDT
Sequence of Lysosomal acid glucosylceramidase (Homo sapiens) (P04062 whole entry, looked up): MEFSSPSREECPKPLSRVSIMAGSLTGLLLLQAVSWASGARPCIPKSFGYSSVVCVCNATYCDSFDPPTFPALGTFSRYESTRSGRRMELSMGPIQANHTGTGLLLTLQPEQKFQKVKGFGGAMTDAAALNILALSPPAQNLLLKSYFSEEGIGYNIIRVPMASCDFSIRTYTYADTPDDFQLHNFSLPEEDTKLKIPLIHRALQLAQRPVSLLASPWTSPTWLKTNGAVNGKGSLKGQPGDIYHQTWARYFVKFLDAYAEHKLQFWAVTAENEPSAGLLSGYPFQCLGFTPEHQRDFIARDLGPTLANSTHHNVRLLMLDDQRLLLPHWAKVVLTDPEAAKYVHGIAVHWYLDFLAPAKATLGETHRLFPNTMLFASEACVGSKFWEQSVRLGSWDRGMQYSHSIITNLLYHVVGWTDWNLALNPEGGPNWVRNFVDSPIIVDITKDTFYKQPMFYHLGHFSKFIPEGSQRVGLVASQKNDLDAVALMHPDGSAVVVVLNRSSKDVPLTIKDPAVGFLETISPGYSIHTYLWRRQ
Sequence of Cytochrome P450 2C19 (Homo sapiens) (P33261 whole entry, looked up): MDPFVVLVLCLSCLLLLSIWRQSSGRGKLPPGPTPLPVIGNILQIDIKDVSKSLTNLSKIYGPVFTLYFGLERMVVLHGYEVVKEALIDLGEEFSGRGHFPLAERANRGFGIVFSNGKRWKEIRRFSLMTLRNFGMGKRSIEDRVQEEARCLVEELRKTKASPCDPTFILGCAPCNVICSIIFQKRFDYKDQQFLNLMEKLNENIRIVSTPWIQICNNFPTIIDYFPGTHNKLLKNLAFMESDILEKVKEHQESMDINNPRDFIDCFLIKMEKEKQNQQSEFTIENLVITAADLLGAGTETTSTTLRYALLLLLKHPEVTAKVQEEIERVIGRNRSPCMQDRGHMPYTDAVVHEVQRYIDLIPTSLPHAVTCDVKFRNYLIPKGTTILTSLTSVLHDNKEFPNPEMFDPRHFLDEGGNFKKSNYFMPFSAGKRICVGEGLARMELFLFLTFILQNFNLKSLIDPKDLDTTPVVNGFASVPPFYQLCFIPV
Sequence of Cytochrome P450 2C9 (Homo sapiens) (P11712 whole entry, looked up): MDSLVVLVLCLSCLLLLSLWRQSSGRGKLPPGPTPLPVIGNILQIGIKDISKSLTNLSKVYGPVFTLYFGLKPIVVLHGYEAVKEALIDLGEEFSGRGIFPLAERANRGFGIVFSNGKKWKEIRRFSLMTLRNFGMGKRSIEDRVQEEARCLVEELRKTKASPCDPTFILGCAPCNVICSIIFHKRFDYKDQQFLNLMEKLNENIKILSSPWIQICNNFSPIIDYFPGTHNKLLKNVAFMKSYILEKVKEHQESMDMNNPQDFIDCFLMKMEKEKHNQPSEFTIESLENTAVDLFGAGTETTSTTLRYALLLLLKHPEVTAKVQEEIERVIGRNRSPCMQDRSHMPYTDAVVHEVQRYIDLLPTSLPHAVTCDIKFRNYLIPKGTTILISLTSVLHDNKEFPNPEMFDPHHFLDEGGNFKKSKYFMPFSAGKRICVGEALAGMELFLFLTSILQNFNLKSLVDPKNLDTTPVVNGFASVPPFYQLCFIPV

Row | Compound | Potency [1] | activity change, negative = inhibition [2] | Potency [3] [µM] | Potency [4] [µM] | Potency [5] | Potency [6] | activity, negative = inhibition [7] [%] | Potency [8] | Potency [9] | Potency [2] | activity change, negative = inhibition [10] [%]
1 | Nc1ncnc2c([C@@H]3O[C@@H](CO)[C@H](O)[C@@H]3O)nsc12 | > 11.4 µM | -16.8% [at 2.29 µM] | > 46 | > 9.22 | inactive | inactive |  |  |  |  | 
2 | Nc1nc(Sc2ccc([N+](=O)[O-])c3nonc23)c2[nH]cnc2n1 | > 11.4 µM | -26.1% [at 2.29 µM] | > 46 | > 9.22 | inactive | inactive | -12.4 | 3.16 µM (active) | 1.58 µM (active) |  | 
3 | NCCSCCC(=O)O | > 11.4 µM |  | > 46 |  | inactive | inactive | 0.279 |  |  | inactive | 11.4
4 | COc1ccc(C(=O)[C@H](Br)[C@H](Br)C(=O)O)cc1 | > 11.4 µM |  | > 46 | > 9.22 | inactive | inactive |  |  |  | 3.98 µM (active) | 
5 | CCN(CC)CC[n+]1ccc2c(C)c3[nH]c4ccc(O)cc4c3c(C)c2c1 | > 11.4 µM |  | > 46 | > 9.22 | inactive | inactive | 26.1 |  |  | 3.16 µM (active) | 
6 | Nc1ncnc2nn([C@H]3O[C@@H](CO)[C@@H](O)[C@H]3O)nc12 | > 11.4 µM |  |  | > 9.22 | inactive | inactive | -5.99 |  |  | inactive | 5.89
7 | Oc1c(Cl)cc(C(c2cc(Cl)c(O)c(Cl)c2)C(c2cc(Cl)c(O)c(Cl)c2)c2cc(Cl)c(O)c(Cl)c2)cc1Cl | 5.75 µM (active) |  | > 46 | > 9.22 | inactive | inactive |  |  | 2.51 µM (active) | 0.794 µM (active) | 
8 | CC(=O)Nc1ccc(Cc2ccc3[nH]c(=O)cc(C)c3c2)cc1 | > 11.4 µM |  | > 46 | > 9.22 | inactive | inactive | -9.78 |  |  | inactive | 
